Assay [1] has as its target Tyrosine-protein kinase CSK (Homo sapiens) (UniProt P41240). The conditions noted are these: at 1 µM.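 Further: each value is an averaged inhibition reading.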
Assay [2] deals with T1, Discoidin domain-containing receptor 2 (Homo sapiens) (UniProt Q16832).
T1 sequence (whole entry): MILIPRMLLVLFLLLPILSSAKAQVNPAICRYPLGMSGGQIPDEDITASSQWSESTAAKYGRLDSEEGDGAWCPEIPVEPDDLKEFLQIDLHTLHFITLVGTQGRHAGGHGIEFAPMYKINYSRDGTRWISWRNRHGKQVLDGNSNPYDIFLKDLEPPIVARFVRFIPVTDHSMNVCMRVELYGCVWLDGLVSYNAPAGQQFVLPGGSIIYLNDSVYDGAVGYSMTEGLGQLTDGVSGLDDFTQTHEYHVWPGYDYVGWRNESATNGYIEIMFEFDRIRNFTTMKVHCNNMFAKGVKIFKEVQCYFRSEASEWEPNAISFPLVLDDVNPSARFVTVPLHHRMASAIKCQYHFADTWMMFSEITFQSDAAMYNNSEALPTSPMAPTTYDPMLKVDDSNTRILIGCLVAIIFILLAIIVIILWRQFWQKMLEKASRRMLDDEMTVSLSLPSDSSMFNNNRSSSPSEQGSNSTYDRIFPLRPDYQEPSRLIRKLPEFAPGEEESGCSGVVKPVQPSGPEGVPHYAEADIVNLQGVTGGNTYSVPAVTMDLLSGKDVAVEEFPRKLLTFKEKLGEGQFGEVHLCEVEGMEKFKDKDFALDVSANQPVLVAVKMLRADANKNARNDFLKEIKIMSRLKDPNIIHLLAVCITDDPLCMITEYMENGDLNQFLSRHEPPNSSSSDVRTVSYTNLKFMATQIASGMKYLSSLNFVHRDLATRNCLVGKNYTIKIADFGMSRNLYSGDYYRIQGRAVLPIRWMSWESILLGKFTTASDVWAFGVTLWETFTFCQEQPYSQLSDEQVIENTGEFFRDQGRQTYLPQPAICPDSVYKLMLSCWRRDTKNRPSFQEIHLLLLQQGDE
The conditions noted are these: at 0.1 µM.

Assay [3] addresses T1, Discoidin domain-containing receptor 2 (Homo sapiens). Conditions: at 1 µM.
Assay [4] addresses Epidermal growth factor receptor (Homo sapiens) (UniProt P00533). The conditions noted are these: at 0.1 µM.
The target is the same in assay [5]. Conditions: at 1 µM.
Assay [6] relates to Epidermal growth factor receptor (Homo sapiens), P00533 [L858R]. Conditions: at 0.1 µM.
The test system is the same in assay [7]. The conditions noted are these: at 1 µM.
Assay [8] deals with Epidermal growth factor receptor (Homo sapiens), P00533 [L861Q]. The conditions noted are these: at 0.1 µM.
Assay [9] has the same test system. The conditions noted are these: at 1 µM.
In assay [10] the test system is Epidermal growth factor receptor (Homo sapiens), P00533 [T790M]. The conditions noted are these: at 0.1 µM.
The test system is the same in assay [11]. Conditions: at 1 µM.
Assay [12] deals with Epidermal growth factor receptor (Homo sapiens), P00533 [L858R,T790M]. The conditions noted are these: at 0.1 µM.
Assay [13] shares this test system. The conditions noted are these: at 1 µM.
For assay [14], the target named is Ephrin type-A receptor 2 (Homo sapiens) (UniProt P29317). The conditions noted are these: at 0.1 µM.
Assay [15] shares this target. The conditions noted are these: at 1 µM.
Assay [16] has as its target T2, Ephrin type-A receptor 3 (Homo sapiens) (UniProt P29320).
T2 sequence (whole entry): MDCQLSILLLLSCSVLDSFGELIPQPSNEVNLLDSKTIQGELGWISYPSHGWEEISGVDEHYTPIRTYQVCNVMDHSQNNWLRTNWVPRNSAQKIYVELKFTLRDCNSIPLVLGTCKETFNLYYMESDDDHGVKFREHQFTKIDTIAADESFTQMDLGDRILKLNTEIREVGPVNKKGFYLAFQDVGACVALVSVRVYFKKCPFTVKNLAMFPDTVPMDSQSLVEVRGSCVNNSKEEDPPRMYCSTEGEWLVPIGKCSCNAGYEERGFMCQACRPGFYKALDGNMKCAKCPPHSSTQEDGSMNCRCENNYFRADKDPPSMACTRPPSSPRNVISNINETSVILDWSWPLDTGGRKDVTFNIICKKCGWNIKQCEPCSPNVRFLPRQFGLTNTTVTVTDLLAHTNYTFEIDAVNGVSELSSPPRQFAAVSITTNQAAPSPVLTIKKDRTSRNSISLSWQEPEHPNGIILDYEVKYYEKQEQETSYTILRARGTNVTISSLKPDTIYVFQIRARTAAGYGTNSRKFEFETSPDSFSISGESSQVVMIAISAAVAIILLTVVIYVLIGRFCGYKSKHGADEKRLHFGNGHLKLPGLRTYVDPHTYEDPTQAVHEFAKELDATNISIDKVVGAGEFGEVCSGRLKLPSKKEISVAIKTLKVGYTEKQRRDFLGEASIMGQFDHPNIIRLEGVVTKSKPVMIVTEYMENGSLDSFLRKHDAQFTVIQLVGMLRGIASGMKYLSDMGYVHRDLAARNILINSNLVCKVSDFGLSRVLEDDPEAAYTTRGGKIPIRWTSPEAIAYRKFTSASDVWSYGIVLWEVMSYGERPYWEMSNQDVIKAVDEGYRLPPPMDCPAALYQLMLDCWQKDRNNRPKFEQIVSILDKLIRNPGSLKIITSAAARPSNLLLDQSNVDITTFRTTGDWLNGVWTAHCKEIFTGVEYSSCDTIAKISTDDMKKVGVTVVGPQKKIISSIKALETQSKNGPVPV
The conditions noted are these: at 0.1 µM.

The target in assay [17] is T2, Ephrin type-A receptor 3 (Homo sapiens). Conditions: at 1 µM.
Assay [18] deals with Ephrin type-A receptor 4 (Homo sapiens) (UniProt P54764). The conditions noted are these: at 0.1 µM.
Assay [19] shares this target. The conditions noted are these: at 1 µM.
Assay [20] concerns the target T3, Ephrin type-B receptor 2 (Homo sapiens) (UniProt P29323).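 Further: reported as mean inhibition of EPHB2, from the GSK PKIS dataset.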
T3 sequence (whole entry): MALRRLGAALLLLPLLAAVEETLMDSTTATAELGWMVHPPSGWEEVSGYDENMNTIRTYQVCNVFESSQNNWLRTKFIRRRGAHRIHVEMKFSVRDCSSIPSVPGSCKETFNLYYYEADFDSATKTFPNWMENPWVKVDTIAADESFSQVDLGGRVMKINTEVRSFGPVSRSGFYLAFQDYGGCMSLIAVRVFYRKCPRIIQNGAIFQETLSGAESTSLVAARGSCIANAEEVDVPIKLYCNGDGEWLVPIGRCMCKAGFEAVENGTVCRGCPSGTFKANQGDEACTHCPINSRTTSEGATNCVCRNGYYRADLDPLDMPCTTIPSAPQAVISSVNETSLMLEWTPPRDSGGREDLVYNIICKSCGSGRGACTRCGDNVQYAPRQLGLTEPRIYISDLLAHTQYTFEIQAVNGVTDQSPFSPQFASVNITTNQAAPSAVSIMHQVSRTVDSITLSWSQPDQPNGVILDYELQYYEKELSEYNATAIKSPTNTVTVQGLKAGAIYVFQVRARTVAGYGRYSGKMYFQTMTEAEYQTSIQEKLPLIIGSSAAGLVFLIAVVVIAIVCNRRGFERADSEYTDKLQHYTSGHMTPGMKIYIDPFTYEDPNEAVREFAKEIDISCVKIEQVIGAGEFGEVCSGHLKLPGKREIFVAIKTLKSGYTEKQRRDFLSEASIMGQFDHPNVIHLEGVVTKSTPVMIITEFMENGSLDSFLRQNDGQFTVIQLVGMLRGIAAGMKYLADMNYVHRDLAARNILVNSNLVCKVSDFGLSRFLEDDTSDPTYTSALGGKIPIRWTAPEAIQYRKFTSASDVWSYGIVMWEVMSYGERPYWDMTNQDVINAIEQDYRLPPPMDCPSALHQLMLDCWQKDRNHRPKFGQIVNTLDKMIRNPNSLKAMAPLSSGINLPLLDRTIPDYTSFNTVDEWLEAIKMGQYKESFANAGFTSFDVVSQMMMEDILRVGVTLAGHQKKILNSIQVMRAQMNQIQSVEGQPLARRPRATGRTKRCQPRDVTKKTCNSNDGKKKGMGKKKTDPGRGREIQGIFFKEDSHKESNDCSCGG
Conditions: at 0.1 µM.

Epidermal growth factor receptor (Homo sapiens), P00533 [L858R,T790M], sequence (P00533 whole entry T790M/L858R, looked up): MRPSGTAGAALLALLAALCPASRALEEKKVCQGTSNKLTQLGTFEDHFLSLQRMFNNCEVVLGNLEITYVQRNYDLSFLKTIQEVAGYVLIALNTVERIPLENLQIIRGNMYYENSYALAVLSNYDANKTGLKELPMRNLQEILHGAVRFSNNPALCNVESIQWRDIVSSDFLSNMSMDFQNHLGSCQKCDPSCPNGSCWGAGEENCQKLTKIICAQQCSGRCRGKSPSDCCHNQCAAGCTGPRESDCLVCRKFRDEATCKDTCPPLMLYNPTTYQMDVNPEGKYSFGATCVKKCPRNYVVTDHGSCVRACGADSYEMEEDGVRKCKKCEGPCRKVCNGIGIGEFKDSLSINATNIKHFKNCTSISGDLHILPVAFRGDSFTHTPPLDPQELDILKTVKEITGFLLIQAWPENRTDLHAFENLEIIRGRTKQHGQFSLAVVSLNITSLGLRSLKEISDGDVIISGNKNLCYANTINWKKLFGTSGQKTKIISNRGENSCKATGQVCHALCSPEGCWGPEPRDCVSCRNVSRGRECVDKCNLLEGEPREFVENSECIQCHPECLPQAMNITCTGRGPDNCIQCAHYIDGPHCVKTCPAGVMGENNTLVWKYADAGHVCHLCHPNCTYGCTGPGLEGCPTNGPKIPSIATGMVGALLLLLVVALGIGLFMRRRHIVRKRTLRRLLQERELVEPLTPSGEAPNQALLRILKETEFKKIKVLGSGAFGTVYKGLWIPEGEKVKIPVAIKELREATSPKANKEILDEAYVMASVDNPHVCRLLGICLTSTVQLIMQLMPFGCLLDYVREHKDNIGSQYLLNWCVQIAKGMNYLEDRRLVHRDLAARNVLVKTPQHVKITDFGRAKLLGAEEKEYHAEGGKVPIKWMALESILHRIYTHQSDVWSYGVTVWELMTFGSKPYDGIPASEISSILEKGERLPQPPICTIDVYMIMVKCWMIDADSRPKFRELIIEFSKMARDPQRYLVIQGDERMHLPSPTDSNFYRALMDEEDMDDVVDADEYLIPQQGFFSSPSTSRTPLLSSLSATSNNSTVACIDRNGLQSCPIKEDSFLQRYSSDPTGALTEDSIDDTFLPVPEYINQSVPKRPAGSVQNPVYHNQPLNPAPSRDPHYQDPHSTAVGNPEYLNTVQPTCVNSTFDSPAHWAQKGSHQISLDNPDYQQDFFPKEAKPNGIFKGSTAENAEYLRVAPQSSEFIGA
Epidermal growth factor receptor (Homo sapiens), P00533 [L861Q], sequence (P00533 whole entry L861Q): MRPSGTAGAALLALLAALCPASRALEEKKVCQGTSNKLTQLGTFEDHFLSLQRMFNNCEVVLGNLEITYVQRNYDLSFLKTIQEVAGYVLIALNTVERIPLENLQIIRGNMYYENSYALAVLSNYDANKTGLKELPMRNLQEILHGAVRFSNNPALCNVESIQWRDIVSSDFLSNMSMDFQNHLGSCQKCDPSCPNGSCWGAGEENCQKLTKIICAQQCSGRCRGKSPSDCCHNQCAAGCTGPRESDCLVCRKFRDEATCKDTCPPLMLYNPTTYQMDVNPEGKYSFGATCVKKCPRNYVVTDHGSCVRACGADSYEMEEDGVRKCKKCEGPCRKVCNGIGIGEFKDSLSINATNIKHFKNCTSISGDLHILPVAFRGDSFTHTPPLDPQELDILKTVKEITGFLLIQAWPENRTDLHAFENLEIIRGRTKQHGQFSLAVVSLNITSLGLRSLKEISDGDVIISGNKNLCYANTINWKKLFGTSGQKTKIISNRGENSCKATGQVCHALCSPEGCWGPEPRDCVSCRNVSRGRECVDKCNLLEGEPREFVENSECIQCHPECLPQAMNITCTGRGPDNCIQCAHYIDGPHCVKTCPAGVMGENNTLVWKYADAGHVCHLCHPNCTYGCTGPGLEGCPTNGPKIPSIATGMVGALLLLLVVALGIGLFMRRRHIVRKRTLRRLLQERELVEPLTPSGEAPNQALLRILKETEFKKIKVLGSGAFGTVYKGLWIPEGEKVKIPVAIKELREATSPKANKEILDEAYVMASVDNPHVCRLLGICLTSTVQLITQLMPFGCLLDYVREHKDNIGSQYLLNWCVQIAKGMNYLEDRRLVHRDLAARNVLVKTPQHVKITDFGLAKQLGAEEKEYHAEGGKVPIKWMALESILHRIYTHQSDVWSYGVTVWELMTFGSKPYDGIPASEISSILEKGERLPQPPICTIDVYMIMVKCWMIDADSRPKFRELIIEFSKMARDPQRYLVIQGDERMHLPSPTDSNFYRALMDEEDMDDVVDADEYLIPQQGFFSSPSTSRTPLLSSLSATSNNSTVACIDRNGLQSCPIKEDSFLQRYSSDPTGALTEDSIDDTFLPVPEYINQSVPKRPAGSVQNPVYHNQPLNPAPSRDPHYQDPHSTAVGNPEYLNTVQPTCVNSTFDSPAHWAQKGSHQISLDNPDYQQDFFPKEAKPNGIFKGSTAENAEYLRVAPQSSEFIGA
Epidermal growth factor receptor (Homo sapiens), sequence (P00533 whole entry): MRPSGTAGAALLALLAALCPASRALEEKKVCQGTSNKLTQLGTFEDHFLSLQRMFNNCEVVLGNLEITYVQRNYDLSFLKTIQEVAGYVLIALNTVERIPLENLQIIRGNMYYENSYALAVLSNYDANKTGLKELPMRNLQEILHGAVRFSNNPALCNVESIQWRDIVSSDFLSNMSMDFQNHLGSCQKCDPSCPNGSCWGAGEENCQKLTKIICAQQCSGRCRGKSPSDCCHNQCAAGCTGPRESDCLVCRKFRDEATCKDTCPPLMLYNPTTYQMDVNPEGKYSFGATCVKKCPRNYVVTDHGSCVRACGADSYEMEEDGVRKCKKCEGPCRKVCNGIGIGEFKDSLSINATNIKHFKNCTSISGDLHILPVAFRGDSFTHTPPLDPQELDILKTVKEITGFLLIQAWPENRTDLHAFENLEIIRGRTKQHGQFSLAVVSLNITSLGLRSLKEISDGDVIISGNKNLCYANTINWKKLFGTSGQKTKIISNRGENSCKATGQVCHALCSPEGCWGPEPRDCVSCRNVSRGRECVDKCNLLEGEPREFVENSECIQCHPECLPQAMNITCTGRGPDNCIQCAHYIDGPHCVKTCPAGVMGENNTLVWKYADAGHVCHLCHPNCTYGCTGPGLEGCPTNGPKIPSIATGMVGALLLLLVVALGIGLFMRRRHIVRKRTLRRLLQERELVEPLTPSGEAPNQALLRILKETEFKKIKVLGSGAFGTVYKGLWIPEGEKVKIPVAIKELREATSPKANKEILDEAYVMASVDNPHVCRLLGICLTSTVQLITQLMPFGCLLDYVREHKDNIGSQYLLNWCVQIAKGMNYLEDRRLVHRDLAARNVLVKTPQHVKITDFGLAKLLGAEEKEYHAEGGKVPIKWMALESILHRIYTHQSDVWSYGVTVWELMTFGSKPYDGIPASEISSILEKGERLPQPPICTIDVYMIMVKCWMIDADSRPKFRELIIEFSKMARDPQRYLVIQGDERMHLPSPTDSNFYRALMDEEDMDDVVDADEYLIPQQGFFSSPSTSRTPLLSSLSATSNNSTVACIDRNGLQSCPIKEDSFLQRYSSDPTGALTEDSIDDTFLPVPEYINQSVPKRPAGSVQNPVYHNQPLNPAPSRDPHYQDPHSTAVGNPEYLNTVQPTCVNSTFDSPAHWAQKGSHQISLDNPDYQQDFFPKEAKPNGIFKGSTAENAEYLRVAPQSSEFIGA
Ephrin type-A receptor 4 (Homo sapiens), sequence (P54764 whole entry): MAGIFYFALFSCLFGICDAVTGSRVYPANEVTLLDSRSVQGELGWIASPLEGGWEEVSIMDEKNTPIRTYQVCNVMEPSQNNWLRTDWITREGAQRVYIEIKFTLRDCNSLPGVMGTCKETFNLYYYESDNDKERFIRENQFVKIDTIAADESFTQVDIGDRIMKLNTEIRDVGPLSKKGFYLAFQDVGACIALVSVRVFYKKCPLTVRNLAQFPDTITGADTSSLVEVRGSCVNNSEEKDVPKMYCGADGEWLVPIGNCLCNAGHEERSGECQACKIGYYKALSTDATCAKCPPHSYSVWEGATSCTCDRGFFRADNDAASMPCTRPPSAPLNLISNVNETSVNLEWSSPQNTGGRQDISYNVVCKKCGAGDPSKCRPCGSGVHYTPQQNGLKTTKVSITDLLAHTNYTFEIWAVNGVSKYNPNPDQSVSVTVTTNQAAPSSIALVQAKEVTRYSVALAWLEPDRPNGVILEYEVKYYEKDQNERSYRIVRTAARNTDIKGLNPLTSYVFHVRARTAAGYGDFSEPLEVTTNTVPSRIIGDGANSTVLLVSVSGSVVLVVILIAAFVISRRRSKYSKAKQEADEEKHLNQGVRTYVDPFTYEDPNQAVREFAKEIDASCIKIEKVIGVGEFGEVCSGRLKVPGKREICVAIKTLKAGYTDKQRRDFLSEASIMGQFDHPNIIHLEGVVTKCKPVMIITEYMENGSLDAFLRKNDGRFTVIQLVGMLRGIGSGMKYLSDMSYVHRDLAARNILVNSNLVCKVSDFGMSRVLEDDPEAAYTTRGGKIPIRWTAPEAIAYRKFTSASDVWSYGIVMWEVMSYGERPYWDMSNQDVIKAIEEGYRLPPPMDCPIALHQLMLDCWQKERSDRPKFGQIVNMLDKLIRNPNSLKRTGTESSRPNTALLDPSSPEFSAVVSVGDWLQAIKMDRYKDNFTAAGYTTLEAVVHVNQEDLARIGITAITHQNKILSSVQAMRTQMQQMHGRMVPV
Tyrosine-protein kinase CSK (Homo sapiens), sequence (P41240 2-450 limits assumed): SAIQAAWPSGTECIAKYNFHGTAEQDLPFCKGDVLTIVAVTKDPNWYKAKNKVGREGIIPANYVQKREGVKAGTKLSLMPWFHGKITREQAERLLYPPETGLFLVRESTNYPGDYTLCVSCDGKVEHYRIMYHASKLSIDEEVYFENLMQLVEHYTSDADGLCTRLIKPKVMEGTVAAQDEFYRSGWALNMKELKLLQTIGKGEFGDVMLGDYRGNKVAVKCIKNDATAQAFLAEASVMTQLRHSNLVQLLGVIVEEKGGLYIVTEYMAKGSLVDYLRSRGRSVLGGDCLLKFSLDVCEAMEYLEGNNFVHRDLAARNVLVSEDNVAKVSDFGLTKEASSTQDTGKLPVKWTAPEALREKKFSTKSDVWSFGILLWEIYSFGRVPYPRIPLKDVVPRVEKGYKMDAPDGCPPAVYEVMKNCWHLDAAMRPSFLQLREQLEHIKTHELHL

As for `O=C(Nc1n[nH]c2cc(-c3ccc(F)cc3)ccc12)C1CC1`, the inhibition in assay [1] is 5.61%; in assay [2], 2.28%; in assay [3], 1.71%; in assay [4] it was -1.79%; in assay [5] it was 4.27%; in assay [6], 0.24%. Moreover, the inhibition in assay [7] was 4.19%; in assay [8] it was 1.33%; in assay [9], 2.33%; in assay [10], 1.54%; in [11] it was 1.6%; in [12], 1.46%. The inhibition in assay [13] is 1.41%; in [14], -2.34%; in assay [15] it was -1.62%; in assay [16], 2.89%; in assay [17] it was 4.36%; in assay [18], 7.63%. The results for the inhibition in assay [19] and in assay [20] were 4.17% and 6.99%, respectively.
Consider `CC(=O)Nc1cccc(C#Cc2cncnc2Nc2ccc(OCc3cccc(F)c3)c(Cl)c2)c1`, for which the inhibition in [1] is -1.85%; in assay [2] it was 4.51%; in assay [3], 7.91%; in [14], 4.33%; in assay [15], 2.42%; in assay [16], 4.65%. The inhibition in assay [17] is 3.23%; in assay [18], 8.19%; in assay [19], 0.69%; in assay [20], 6.52%.
Consider `COC(=O)Nc1nc2ccc(S(=O)(=O)c3ccc(NC(=O)Nc4cc(C(F)(F)F)ccc4F)cc3)cc2[nH]1`, for which the inhibition was -1.83% in [1]; 10.3% in assay [2]; 62.7% in assay [3]; 0.69% in assay [4]; 7.04% in [5]; -0.69% in [6]. For the same molecule, the inhibition in assay [7] worked out at 1.58%; in assay [8], 0.81%; in assay [9], 2.11%; in assay [10], 2.47%; in [11], 0.19%; in [12], 0.89%. In addition, the inhibition is -0.68% in assay [13]; 2.49% in assay [14]; 6.48% in assay [15]; 3.46% in assay [16]; 4.35% in assay [17]; 4.8% in [18]. Further, the inhibition in assay [19] was determined as 9.4%; in assay [20] it was 6.82%.
With `Fc1ccc(-c2nn3ncccc3c2-c2ccnc(Nc3ccc4c(c3)OCCO4)n2)cc1`, the inhibition in assay [1] is 12.4%; in assay [2] it was 37.2%; in assay [3], 82.5%; in assay [4], 59.5%; in assay [5], 82.1%; in assay [6] it was 88.3%. Further, the inhibition was 98.4% in assay [7]; 63.6% in assay [8]; 89.5% in assay [9]; 15.3% in assay [10]; 63.8% in [11]; 45.5% in assay [12]. Also, the inhibition is 88.1% in [13]; 2.48% in assay [14]; 14.4% in assay [15]; 7.69% in [16]; 18.2% in assay [17]; 17.1% in assay [18]. Moreover, the inhibition in assay [19] amounted to 55.5%; in assay [20], 34.3%.
Consider `COc1cc2c(cc1Nc1nc(Nc3ccsc3C(N)=O)c3cc[nH]c3n1)N(C(=O)CN(C)C)CCC2(C)C`, for which the inhibition in assay [1] amounted to 0.65%; in assay [2], 4.88%; in assay [3], 1.72%; in [4], 1.56%; in [5] it was 9.19%; in [6] it was 5.69%. Besides, the inhibition was 33.1% in assay [7]; 1.86% in assay [8]; 14.5% in assay [9]; 26.6% in [10]; 70.8% in [11]; 51.9% in [12]. In addition, the inhibition in [13] was found to be 84.7%; in assay [14], 1.53%; in assay [15], 0.81%; in assay [16] it was 4.65%; in [17], 4.34%; in assay [18], 7.86%. The inhibition in assay [19] was 6.49%; in [20], 6.01%.
`COc1cc(N2CCN(C(C)C)CC2)ccc1Nc1nc(Nc2ccc(F)cc2C(N)=O)c2cc[nH]c2n1`: the inhibition in [1] is 0.44%; in assay [2], 0.99%; in [3] it was 0.35%; in assay [4], 5.2%; in assay [6], 1.78%; in assay [7] it was 39.2%. Also, the inhibition stood at 3.8% in [8]; 23.1% in [9]; 26.4% in [10]; 79.5% in assay [11]; 56.5% in assay [12]; 90.4% in assay [13]. Also, the inhibition in assay [14] is 0.87%; in assay [15], -0.92%; in assay [16] it was 1.78%; in assay [17], 1.28%; in [18], 4.96%; in [19], 6.43%. In assay [20], the inhibition amounted to 4.59%.
As for `CCCN1CCC(c2ccc(Nc3nc(Nc4cc(F)ccc4C(N)=O)c4cc[nH]c4n3)c(OC)c2)CC1`, the inhibition was found to be 6.03% in assay [1]; 0.6% in assay [2]; 3.39% in assay [3]; 8.69% in [4]; 40.3% in assay [5]; 5.44% in assay [6]. Besides, the inhibition was found to be 46.4% in assay [7]; 6.31% in assay [8]; 28.4% in assay [9]; 30.4% in assay [10]; 81.7% in assay [11]; 53.7% in assay [12]. Moreover, the inhibition was 89.1% in assay [13]; 1.29% in assay [14]; -0.82% in assay [15]; 3.91% in assay [16]; 4.22% in assay [17]; 6.74% in [18]. The inhibition in assay [19] is 12.9%; in assay [20], 6.06%.

In general, inhibition refers to the drop in the measured response relative to a control, in per cent.
